Biological target: Protein kinase C gamma type (Homo sapiens) (UniProt P05129)
Settings: at 0.1 µM
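Further: values are mean percent inhibition of PKC gamma.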

SMILES	inhibition
OCc1ccc(-c2nc(-c3ccccn3)c(-c3ccc4c(c3)OCO4)[nH]2)cc1	1.49%
[O-][S+]1CCN(Cc2ccc(-c3ccc4ncnc(Nc5ccc(OCc6ccccc6)c(Cl)c5)c4c3)o2)CC1	-0.93%
Cc1ccc2c(-c3ccnc(Nc4cccc(C(F)(F)F)c4)n3)c(-c3ccccc3)nn2n1	-1.08%
CCOc1nccc2c1nc(-c1nonc1N)n2CC	3.01%
NS(=O)(=O)c1ccc(N/N=C2\C(=O)Nc3ccc(Cl)cc32)cc1	-1.84%
COc1cccc(-n2ncc3c(N/N=C/c4ccc(S(C)(=O)=O)cc4)ncnc32)c1	1.86%
CCS(=O)(=O)c1ccc(OC)c(Nc2nccc(N(C)c3ccc4c(C)n[nH]c4c3)n2)c1	0.63%
Cc1ccc2c(c1)/C(=N/Nc1ccc(S(N)(=O)=O)cc1)C(=O)N2	-1.71%
Cc1cc(O)cc(C)c1/C=C/c1cncc(C(=O)N(C)C)c1	1.75%
O=C1Nc2ccccc2/C1=C/Nc1ccc2[nH]c(=O)[nH]c2c1	2.03%
COC(=O)c1ccc2c(c1)C(=Cc1cc(Br)c(O)c(Br)c1)C(=O)N2	1.07%
NS(=O)(=O)c1cccc(-c2cc3ccncc3cc2OCc2ccccc2)c1	3.28%
C[C@@H](Oc1cc(-n2cnc3ccc(OC[C@@H](O)CO)cc32)sc1C(N)=O)c1ccccc1Cl	-1.57%
NC(=O)c1cccc(Nc2nccc(Nc3cccc(F)c3)n2)c1	2.94%
Cc1ccc(NC(=O)CC2CC2)cc1-c1ccc(C(=O)NCC2CC2)cc1	2.09%
Cc1ccc(C(=O)NC2CC2)cc1-c1ccc2[nH]ncc2c1	-0.11%
Nc1nccc(-c2c(-c3ccc(F)cc3)ncn2CCCN2CCOCC2)n1	3.25%
N#Cc1c(NC(=O)c2ccccc2F)sc2c1CCCC2	0.73%
CN(C)CCCn1c(-c2nonc2N)nc2cnccc21	4.42%

— ChEMBL document CHEMBL1961873, “Compounds: GSK PKIS; Assays: Nanosyn kinase panel” (2012)
